Screening results deposited in PubChem by National Center for Advancing Translational Sciences (NCATS).
RE007 growth inh: less growth of the S. pombe RE007 Vpr strain; S. pombe RE007 Vpr strain, BacTiter-Glo ATP luminescence, 24 h; Potency, µM (titrated, usually from 92.2 µM), actives largely listed as inhibitors; 360,000 compounds, 0.21% hits; active = well fitted falling curve with a large enough effect; inconclusive = small, poorly fitted or top-dose-only effect; inactive = no such curve, though single readings can be large or run the other way; note: nearly all actives have a fitted effect of over 50% in size
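Fission yeast RE007 carrying one integrated HIV-1 vpr copy, seeded at OD 0.01 in PMG+AL medium with 23 nL pinned compound. Grown 24 h at 30 degrees; viability read by BacTiter-Glo luminescence after 5 min.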
TbPYK inhibitor: inhibitors of Trypanosoma brucei pyruvate kinase | Q57TT1 | TbPYK enzyme, Kinase-Glo Plus ATP luminescence, 45 min | Potency, µM (titrated, usually from 76.8 µM), hits mostly inhibitors | 410,000 compounds, 0.12% hits | AID 624173; note: nearly all actives have a fitted effect of over 50% in size
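TbPYK + substrate in 50 mM TEA pH 7.2, 100 mM KCl, 10 mM MgCl2, 0.05% BSA, 0.01% Tween-20; cpd pinned; ADP 130 uM final; 45 min RT; Kinase-Glo Plus 10 min; luminescence endpoint.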
Cycloheximide cs: counter-screen for Shiga toxin inhibitors: cycloheximide protein synthesis inhibition | cell reporter, cycloheximide protein synthesis inhibition counterscreen | max response, % | 300,000 compounds, 12% hits; in the data active = max response mostly above about 13%, no sharp cut-off; inactive = mostly below about 14%; note: read at 38.3 µM for the half of the compounds with a filed dose
FBPA Giardia inh: blocks Giardia fructose-bisphosphate aldolase activity; purified Giardia FBPA; 290,000 compounds, 0.71% hits; Potency, µM (doses to about 59.6 µM), actives largely listed as inhibitors; A8B2U2; note: nearly all actives have a fitted effect of over 55% in size
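Giardia FBPA (40 nM reagent) was preincubated 10 min at RT with compound (up to 57.5 uM final), then substrate plus GAPDH/TPI/NAD/arsenate coupling system with diaphorase/resazurin was added; resorufin fluorescence (525/598 nm) was read after 20 min.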
Shiga inhibitor: inhibitors of Shiga toxin in Vero cells. 290,000 compounds, 9.2% hits. inhibition, % at 38.7 µM. Vero cells, Shiga toxin protein synthesis inhibition reporter; in the data active = inhibition mostly above about 28%, no sharp cut-off; inactive = mostly below about 43%
LmPK inh: LmPK (Leishmania mexicana) enzyme inhibition | Q27686 | AID 1721 | purified LmPK, Kinase-Glo ATP luminescence, 1 h | Potency, µM (top dose mostly 57.5 µM), usual class: inhibitors | 290,000 compounds, 0.37% hits
Target sequence (Q27686 whole entry, looked up): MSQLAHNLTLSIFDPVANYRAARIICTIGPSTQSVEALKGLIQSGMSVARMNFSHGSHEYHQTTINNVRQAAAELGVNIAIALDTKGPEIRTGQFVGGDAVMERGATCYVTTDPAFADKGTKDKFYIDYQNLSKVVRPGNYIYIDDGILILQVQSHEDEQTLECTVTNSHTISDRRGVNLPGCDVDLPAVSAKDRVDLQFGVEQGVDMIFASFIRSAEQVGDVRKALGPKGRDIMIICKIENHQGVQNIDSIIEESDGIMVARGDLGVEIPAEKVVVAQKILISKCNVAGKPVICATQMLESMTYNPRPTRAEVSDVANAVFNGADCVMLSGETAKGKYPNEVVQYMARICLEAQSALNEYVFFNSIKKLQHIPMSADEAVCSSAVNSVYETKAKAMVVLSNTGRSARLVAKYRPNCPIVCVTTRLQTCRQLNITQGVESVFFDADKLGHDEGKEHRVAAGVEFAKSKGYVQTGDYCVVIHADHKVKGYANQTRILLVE
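Pyruvate kinase activity monitored as ATP production (luciferase luminescence). Conditions: 0.1 nM enzyme, 0.5 mM PEP, 0.1 mM ADP, 1 h, RT; normalized against uninhibited and no-enzyme wells.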
Each line names hits and unclear results; the compound was inactive in the other large screens. This excerpt belongs to a sample that is enriched for hits. Unless noted, calls come from the whole dose curve; as a rule, active = well fitted curve in the direction sought with a large enough effect; inconclusive = small, poorly fitted or top-dose-only effect, or another doubt; inactive = no such curve, though single readings can be large; an effect the other way counts as inactive or inconclusive.

COCC1CCCCN1C(=O)c1ccc2oc(CCCc3ccccc3)nc2c1 (centres undefined)	Cycloheximide cs 36.8, Shiga inhibitor 61.2
CC(C)CC(=O)C1CCCN(C(=O)c2ccc3oc(Cc4ccccc4)nc3c2)C1 (centres undefined)	none
O=C(CC1SC(=Nc2ccccc2)N(CCc2c[nH]c3ccccc23)C1=O)Nc1ccccc1F (centres undefined)	none
Cc1cccc(C=Nc2ccc3c(c2)oc2ccccc23)c1O	Cycloheximide cs 62, Shiga inhibitor 98
COc1cccc(-c2cc(C(=O)N3CCN(c4ccc(F)cc4)CC3)no2)c1	none
O=[N+]([O-])c1ccccc1/C=C/C=N/N1CCCCC1	Cycloheximide cs 66.2, Shiga inhibitor 62.6
O=C(O)/C=C/C(=O)Nc1ccc(OCc2ccccc2)cc1	Cycloheximide cs 19
CC(=O)N1c2ccc(S(=O)(=O)N3CCCCC3)cc2CC1C(=O)NCc1ccccc1C (centres undefined)	none (no result: FBPA Giardia inh)
CC(C(=O)N1CCCCC1)n1sc2ccccc2c1=O (centres undefined)	Cycloheximide cs 31.3, Shiga inhibitor 67.4
C=CCSc1ncc(C(=O)OCC)c(N)n1	Cycloheximide cs 41, Shiga inhibitor 51
COC(=O)[C@@]1(Cc2ccc(OC)cc2)[C@H]2c3cc(C(=O)N(C)C)n(Cc4ccc(O)c(OC)c4)c3C[C@H]2CN1C(=O)c1ccccc1	none (no result: RE007 growth inh, TbPYK inhibitor, Cycloheximide cs, Shiga inhibitor, LmPK inh)
CC(=O)c1ccc(OCc2cc(C(=O)N3CCCCCCC3)no2)cc1	Cycloheximide cs 57, Shiga inhibitor 57 (no result: FBPA Giardia inh)
Cc1nc2ncccn2c1-c1csc(Nc2ccc(O)cc2)n1	none
C=CCNC(=O)c1ccc(-c2nc(-c3ccccc3)cs2)cc1	Cycloheximide cs 33, Shiga inhibitor 51 (no result: TbPYK inhibitor)
COc1ccc(-[n+]2c(C)cc(/C=C3\Sc4ccccc4N3C)cc2C)cc1	RE007 growth inh inconclusive, Shiga inhibitor 62
CCOC(=O)N1CCC(NCCNC(=O)c2ccc(F)c(F)c2)CC1	none (no result: Cycloheximide cs, FBPA Giardia inh, Shiga inhibitor, LmPK inh)
CC(=O)c1ccc(NC(=O)C2CCCC2)cc1	Cycloheximide cs 9.4
Cc1cc(C)c(C)c(N=Nc2nc3ccccc3n2C)c1C	Cycloheximide cs 63, Shiga inhibitor 92
Cc1ccc(N/C(N)=N/c2nc(C)cc(C)n2)cc1	none
COc1ccccc1Nc1nc(N)nc(CSc2nncn2C)n1	none
COc1ccccc1C(=O)Nn1cnc2ccccc2c1=O	Cycloheximide cs 23.7, Shiga inhibitor 49.2
Cc1cc(C)n(-c2nncc(-c3ccccc3)n2)n1	Cycloheximide cs 26
CC(=O)N1N=C(c2cccc(Cl)c2)OC1c1ccc(C(C)C)cc1 (centres undefined)	Cycloheximide cs 22.9 (no result: TbPYK inhibitor)
O=C(Nc1nc2c(F)cc(F)cc2s1)c1ccc(S(=O)(=O)N2CCc3ccccc32)cc1	none (no result: RE007 growth inh, Cycloheximide cs, FBPA Giardia inh, Shiga inhibitor, LmPK inh)
CCCCNCCS(=O)(=O)NCc1ccc(OC)cc1	none (no result: Cycloheximide cs, FBPA Giardia inh, Shiga inhibitor, LmPK inh)
c1ccc(-c2ccc3ccccc3n2)cc1	none (no result: Cycloheximide cs, FBPA Giardia inh, Shiga inhibitor, LmPK inh)
Cc1onc(-c2ccccc2)c1-c1ccnc(N)n1	none
O=C(Nc1ccc(Cl)c(C(F)(F)F)c1)C1CCN(S(=O)(=O)c2cccc3nonc23)CC1	none (no result: RE007 growth inh, Cycloheximide cs, FBPA Giardia inh, Shiga inhibitor, LmPK inh)
O=C(c1ccc(NC2=NC3CS(=O)(=O)CC3S2)cc1)N(CCO)Cc1ccccc1 (centres undefined)	none (no result: FBPA Giardia inh)
O=C1NCCCN1C1OC(CO)C(O)C1O (centres undefined)	none (no result: Cycloheximide cs, FBPA Giardia inh, Shiga inhibitor, LmPK inh)
COC(=O)CSc1nc2ncccc2[nH]1	none
Cc1ncc(CO)c2c1Oc1nc(-c3ccc(F)cc3)nc(SCC(=O)N3CCCCC3)c1C2	none (no result: RE007 growth inh, Cycloheximide cs, FBPA Giardia inh, Shiga inhibitor, LmPK inh)
